The record followed here is the supplement of paper PMC3334620.

Over roughly 33,000 sequences, “E-score (-0.5 to 0.5)” has its median near -0.016; the highest 2% begin near 0.32. This excerpt belongs to a sample that is enriched for the highest values.

The target of this experiment is T1, Stp1 (UniProt B3LFK1).
T1 sequence: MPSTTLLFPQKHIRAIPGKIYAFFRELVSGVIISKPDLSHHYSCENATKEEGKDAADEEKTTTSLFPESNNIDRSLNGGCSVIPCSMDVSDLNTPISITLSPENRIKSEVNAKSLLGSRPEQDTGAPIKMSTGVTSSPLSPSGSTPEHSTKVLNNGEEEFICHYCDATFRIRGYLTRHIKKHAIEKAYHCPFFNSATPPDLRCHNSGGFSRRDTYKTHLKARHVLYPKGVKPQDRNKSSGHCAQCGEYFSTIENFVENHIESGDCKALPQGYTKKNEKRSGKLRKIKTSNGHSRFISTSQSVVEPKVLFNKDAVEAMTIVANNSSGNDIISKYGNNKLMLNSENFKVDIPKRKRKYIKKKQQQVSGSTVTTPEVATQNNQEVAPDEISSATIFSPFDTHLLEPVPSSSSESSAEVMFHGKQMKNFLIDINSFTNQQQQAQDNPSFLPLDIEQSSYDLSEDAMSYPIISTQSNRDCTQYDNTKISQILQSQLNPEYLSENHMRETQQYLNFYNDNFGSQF
In words: PBM E-score (8-mer binding enrichment) (E-score (-0.5 to 0.5)); higher = stronger / more preferred TF binding. The following applies: protein concentration: 200 nM; construct: GST-full length. Here is the method: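 Universal 'all 10-mer' protein binding microarrays (Agilent AMADID 015681) probed with GST-tagged S. cerevisiae TFs (full-length or DBD) made by in vitro transcription/translation (PURExpress), about 100-200 nM. Bound TF was detected with fluorescent anti-GST. Each ungapped 8-mer (which stands for itself and its reverse complement) is scored by the PBM enrichment score (E-score), a modified Wilcoxon-Mann-Whitney statistic from -0.5 to +0.5, computed with the Universal PBM Analysis Suite. Scale: above 0.35 generally sequence-specific binding.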
As to AGTATAGG, the “PBM E-score” value amounted to -0.0433. To GGCACGAC belongs 0.208. Regarding AAAACAAA, the “PBM E-score” value is 0.128. On to GCGGCAGC, for which the “PBM E-score” value turned out to be 0.334.

In the case of AGGCTCTC, the “PBM E-score” value worked out at -0.137. As to AGCCAAAC, the “PBM E-score” value amounted to 0.00731. For CAAGTCGG, the “PBM E-score” value was -0.0998.

For the sequence AGTTGATG, the “PBM E-score” value is -0.0271.

On to CATAAGGG, for which the “PBM E-score” value was -0.0274. Consider CGTGTGGA, for which the “PBM E-score” value is 0.016. For the sequence ATAAGGCG, the “PBM E-score” value was 0.365.

With ATCATTCG, the “PBM E-score” value is 0.119. Regarding AAACGGCA, the “PBM E-score” value came to 0.467. With CTGCCGTA, the “PBM E-score” value stood at 0.343. In the case of CGGGAGAA, the “PBM E-score” value was -0.111.

Regarding TAATAGCA, the “PBM E-score” value is -0.0461. To GCGATGTA belongs 0.16.

Turning to CGAGAAAG, the “PBM E-score” value is -0.0578. For AGCGCCAC, the “PBM E-score” value was determined as 0.13. Turning to TCGTGCAA, the “PBM E-score” value is 0.288. With GCCGCACC, the “PBM E-score” value is 0.449.

Consider CCACGGCC, for which the “PBM E-score” value is 0.185. With TCCCCAAA, the “PBM E-score” value turned out to be -0.0405.

For the sequence CCTAAAGC, the “PBM E-score” value is 0.00183. Take ATCGCCGC: the “PBM E-score” value is 0.45. Regarding TCGGCGAA, the “PBM E-score” value is -0.0263. As to CGAGGCAA, the “PBM E-score” value stood at 0.359. To CGGCTCAC belongs 0.213. In the case of TCCTTGCA, the “PBM E-score” value is -0.0871.

Consider CTTCCCAC, for which the “PBM E-score” value was -0.0242. For ATACACTG, the “PBM E-score” value was 0.0725.

CCTACCTA: the “PBM E-score” value was -0.0899.

Regarding CAACCTTG, the “PBM E-score” value stood at 0.0792.

As for CGCGCCGA, the “PBM E-score” value worked out at 0.362. In the case of TGACCGCA, the “PBM E-score” value was 0.025.

In the case of ATTCGCCG, the “PBM E-score” value is 0.328. As to CGTGCGAC, the “PBM E-score” value was 0.0732. For AGCATTAA, the “PBM E-score” value amounted to -0.0764. As to CAAATGCC, the “PBM E-score” value amounted to 0.227.

Turning to CGCAGTTA, the “PBM E-score” value stood at 0.0737. Regarding GCGCCCAA, the “PBM E-score” value was determined as 0.119.

Consider TAAGATTA, for which the “PBM E-score” value came to 0.0404. ACCGTCGC: the “PBM E-score” value was 0.0157.

Take CAGAGCTA: the “PBM E-score” value was -0.171. In the case of CGGCACTC, the “PBM E-score” value came to 0.365. The figure for ATGCGGTG is -0.103; for AGCGCGGA it is 0.0636. On to ACGGCCAC, for which the “PBM E-score” value came to 0.3. Turning to CTGGGGAC, the “PBM E-score” value was found to be -0.392. Turning to ACCCTGAG, the “PBM E-score” value came out at -0.216. For the sequence CCGCGGCA, the “PBM E-score” value amounted to 0.441.

Consider AAGGCAAA, for which the “PBM E-score” value is 0.247. CGATCGAG: the “PBM E-score” value was 0.0366. As for CAGCGGCA, the “PBM E-score” value was 0.3. With ACCATCCG, the “PBM E-score” value came out at -0.144. To CAAAGGCG belongs 0.129; to CTCTTAGC, 0.0466; to CAAGATCA, 0.101. With ACGCGGTC, the “PBM E-score” value came out at -0.0102. On to CCAAGACA, for which the “PBM E-score” value is -0.137. On to CGAGCCGA, for which the “PBM E-score” value amounted to 0.124.

As to CGGCATTC, the “PBM E-score” value worked out at 0.441. Consider AGAGAGAA, for which the “PBM E-score” value stood at -0.198.

Turning to AGGCACGA, the “PBM E-score” value is 0.267. Take ATGGCGCA: the “PBM E-score” value was 0.0846. In the case of CGAGGAGA, the “PBM E-score” value was -0.162.

With AACCGTGG, the “PBM E-score” value is -0.00732. To ACAAGGCT belongs 0.198; to TACGGCTA, 0.349.

In the case of TAGGTGGA, the “PBM E-score” value was -0.21. The figure for AACCTATG is 0.053. The figure for CGTGCGGC is 0.476; for CGTGCCCA it is 0.235. With AGGACGGC, the “PBM E-score” value is 0.324. The figure for CGGCTCAG is 0.379; for ATTGGCGC it is 0.189. The figure for ATAGTGAG is -0.0378; for GCGCCTCC it is 0.293.

For AATGCCAC, the “PBM E-score” value is 0.293. On to CCCGGCTC, for which the “PBM E-score” value is -0.238.

Consider AGATAGAG, for which the “PBM E-score” value is -0.0214. On to ATATGCCG, for which the “PBM E-score” value turned out to be 0.347. For GCCTCACA, the “PBM E-score” value was found to be 0.263.

As for ATCGGCTA, the “PBM E-score” value worked out at -0.108.

For ACGGCACG, the “PBM E-score” value amounted to 0.484. AAAGCGCT: the “PBM E-score” value is 0.16.
